Reference: the supplement of paper PMC10849652
About 7,900 targets were measured; listed, in parts, are those with a hit and a random draw of the rest. About 0.6% of all pairs of compound and target were hits.

Columns and labels:
Test in all cases: log2 fold change, soluble protein after heating vs DMSO (PISA); higher = thermal stabilisation; K562 cells, 10 uM, 30 min; active = over 0.2 and 3.5 SD of the protein, either way, in both replicates (recomputed)
[1] = compound: CS(=O)(=O)c1ccc(-c2cnc(N)c(C(=O)Nc3ccccc3)n2)cc1
Method in brief: (§1)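 K562 cells at 2×10^6 cells/mL were given 10 μM compound for 30 min. Aliquots then went through 3 min of heating across 48°C-58°C, were pooled, and were extracted in PBS with 0.5% NP-40 at 4°C, and the supernatant after 21,000xg for 90 min was quantified by TMTpro 16plex LC-MS/MS with channel sums equalised. Thermal stability relative to control samples, from duplicates, is given as log2 fold change.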

crizotinib = compound: C[C@@H](Oc1cc(-c2cnn(C3CCNCC3)c2)cnc1N)c1c(Cl)ccc(F)c1Cl [crizotinib]
Method in brief: as §1

[2] = compound: C[C@@H]1COCCN1C2=NC(=NC(=C2)C3(CC3)S(=O)(=O)C)C4=C5C=CNC5=CC=C4
Method in brief: as §1

[3] = compound: C[C@H](C1=CC=C(C=C1)C(=O)NC2=C3C=CNC3=NC=C2)N
Method in brief: as §1

duvelisib = compound: C[C@H](Nc1ncnc2nc[nH]c12)c1cc2cccc(Cl)c2c(=O)n1-c1ccccc1 [duvelisib]
Method in brief: as §1

gandotinib = compound: Cc1cc(Nc2cc(CN3CCOCC3)c3nc(C)c(Cc4ccc(Cl)cc4F)n3n2)n[nH]1 [gandotinib]
Method in brief: as §1

tozasertib = compound: Cc1cc(Nc2cc(N3CCN(C)CC3)nc(Sc3ccc(NC(=O)C4CC4)cc3)n2)n[nH]1 [tozasertib]
Method in brief: as §1

[4] = compound: Cc1cc(SCc2sc(-c3ccc(C(F)(F)F)cc3)nc2C)ccc1OCC(=O)O
Method in brief: as §1

doramapimod = compound: Cc1ccc(-n2nc(C(C)(C)C)cc2NC(=O)Nc2ccc(OCCN3CCOCC3)c3ccccc23)cc1 [doramapimod]
Method in brief: as §1

ispinesib = compound: Cc1ccc(C(=O)N(CCCN)[C@@H](c2nc3cc(Cl)ccc3c(=O)n2Cc2ccccc2)C(C)C)cc1 [ispinesib]
Method in brief: as §1

bafetinib = compound: Cc1ccc(NC(=O)c2ccc(CN3CC[C@H](N(C)C)C3)c(C(F)(F)F)c2)cc1Nc1nccc(-c2cncnc2)n1 [bafetinib]
Method in brief: as §1

[5] = compound: Cc1cccc(CC(=O)N2CCc3c2ccc(-c2cn(C)c4ncnc(N)c24)c3F)n1
Method in brief: as §1

nilotinib = compound: Cc1cn(-c2cc(NC(=O)c3ccc(C)c(Nc4nccc(-c5cccnc5)n4)c3)cc(C(F)(F)F)c2)cn1 [nilotinib]
Method in brief: as §1

[6] = compound: Cc1nc(Nc2n[nH]c3c2CN(C(=O)N[C@H](CN(C)C)c2ccccc2)C3(C)C)c2sccc2n1
Method in brief: as §1

dasatinib = compound: Cc1nc(Nc2ncc(C(=O)Nc3c(C)cccc3Cl)s2)cc(N2CCN(CCO)CC2)n1 [dasatinib]
Method in brief: as §1

[7] = compound: Cc1ncc(-c2ccnc(Nc3ccc(S(C)(=O)=O)cc3)n2)n1C(C)C
Method in brief: as §1

[8] = compound: Cn1cc(-c2ccc3c(c2)CCN3C(=O)Cc2cccc(C(F)(F)F)c2)c2c(N)ncnc21
Method in brief: as §1

[9] = compound: Cn1cc(-c2ccc3nnc(C(F)(F)c4ccc5ncccc5c4)n3n2)cn1
Method in brief: as §1

tipifarnib = compound: Cn1cncc1[C@@](N)(c1ccc(Cl)cc1)c1ccc2c(c1)c(-c1cccc(Cl)c1)cc(=O)n2C [tipifarnib]
Method in brief: as §1

mubritinib = compound: FC(F)(F)c1ccc(/C=C/c2nc(COc3ccc(CCCCn4ccnn4)cc3)co2)cc1 [mubritinib]
Method in brief: as §1

Measured: log2 fold change

RNF14 (UniProt Q9UBS8)
UniProt Q9UBS8, sequence (Q9UBS8 whole entry, looked up): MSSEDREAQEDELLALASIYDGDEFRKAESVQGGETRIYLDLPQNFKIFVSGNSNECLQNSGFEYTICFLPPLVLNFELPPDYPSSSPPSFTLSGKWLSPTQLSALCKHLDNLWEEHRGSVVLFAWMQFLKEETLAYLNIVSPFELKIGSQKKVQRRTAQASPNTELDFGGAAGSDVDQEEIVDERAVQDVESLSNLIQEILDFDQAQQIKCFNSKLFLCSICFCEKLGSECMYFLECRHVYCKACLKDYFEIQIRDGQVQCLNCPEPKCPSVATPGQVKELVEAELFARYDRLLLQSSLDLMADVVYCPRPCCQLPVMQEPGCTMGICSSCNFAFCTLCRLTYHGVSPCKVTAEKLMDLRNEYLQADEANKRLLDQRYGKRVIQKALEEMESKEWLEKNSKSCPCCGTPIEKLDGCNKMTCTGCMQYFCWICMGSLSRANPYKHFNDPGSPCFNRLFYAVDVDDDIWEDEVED
inactive: [1] 0.034 | crizotinib 0.014 | [2] 0.081 | [3] -0.053 | duvelisib 0.031 | gandotinib 0.001 | tozasertib 0.058 | [4] 0.041 | doramapimod -0.025 | ispinesib -0.032 | bafetinib -0.033 | [5] 0.05 | nilotinib -0.002 | [6] -0.07 | dasatinib -0.136 | [7] -0.048 | [8] -0.017 | [9] 0.033 | tipifarnib -0.05 | mubritinib 0.017

SETD3 (UniProt Q86TU7)
inactive: [1] 0.007 | crizotinib 0.051 | [2] 0.076 | [3] -0.012 | duvelisib 0.005 | gandotinib 0.021 | tozasertib -0.037 | [4] 0.012 | doramapimod -0.026 | ispinesib 0.059 | bafetinib -0.015 | [5] -0.005 | nilotinib 0.002 | [6] -0.009 | dasatinib 0.006 | [7] -0.023 | [8] 0.033 | [9] 0.031 | tipifarnib 0.029 | mubritinib 0.052

SELENOH (UniProt Q8IZQ5)
UniProt Q8IZQ5, sequence (Q8IZQ5 whole entry, looked up): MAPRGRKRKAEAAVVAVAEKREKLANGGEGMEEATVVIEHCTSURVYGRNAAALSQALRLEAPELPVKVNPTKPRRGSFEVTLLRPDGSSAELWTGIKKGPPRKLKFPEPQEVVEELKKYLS
inactive: [1] -0.19 | crizotinib 0 | [2] -0.014 | [3] -0.022 | duvelisib -0.101 | gandotinib -0.12 | tozasertib -0.008 | [4] -0.051 | doramapimod -0.018 | ispinesib 0.036 | bafetinib 0.042 | [5] 0.21 | nilotinib -0.02 | [6] 0.011 | dasatinib 0.076 | [7] 0.012 | [8] -0.039 | [9] 0.036 | tipifarnib -0.01 | mubritinib -0.009

SLBP (UniProt Q14493)
UniProt Q14493, sequence (Q14493 whole entry, looked up): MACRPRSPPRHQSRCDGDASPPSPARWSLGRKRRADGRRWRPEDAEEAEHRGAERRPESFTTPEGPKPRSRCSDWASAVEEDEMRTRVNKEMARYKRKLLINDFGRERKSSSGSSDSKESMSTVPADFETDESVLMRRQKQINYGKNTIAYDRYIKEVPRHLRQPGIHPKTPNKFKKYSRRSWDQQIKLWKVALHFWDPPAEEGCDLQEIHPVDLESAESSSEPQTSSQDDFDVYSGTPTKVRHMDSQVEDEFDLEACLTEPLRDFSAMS
active: [7] -0.423
inactive: [1] -0.026 | crizotinib -0.042 | [2] 0.132 | [3] 0.003 | duvelisib -0.128 | gandotinib -0.022 | tozasertib -0.012 | [4] 0.055 | doramapimod 0.007 | ispinesib -0.063 | bafetinib 0.11 | [5] -0.017 | nilotinib -0.05 | [6] -0.093 | dasatinib 0.031 | [8] -0.042 | [9] -0.033 | tipifarnib 0 | mubritinib -0.023

RALY (UniProt Q9UKM9)
UniProt Q9UKM9, sequence (Q9UKM9 whole entry, looked up): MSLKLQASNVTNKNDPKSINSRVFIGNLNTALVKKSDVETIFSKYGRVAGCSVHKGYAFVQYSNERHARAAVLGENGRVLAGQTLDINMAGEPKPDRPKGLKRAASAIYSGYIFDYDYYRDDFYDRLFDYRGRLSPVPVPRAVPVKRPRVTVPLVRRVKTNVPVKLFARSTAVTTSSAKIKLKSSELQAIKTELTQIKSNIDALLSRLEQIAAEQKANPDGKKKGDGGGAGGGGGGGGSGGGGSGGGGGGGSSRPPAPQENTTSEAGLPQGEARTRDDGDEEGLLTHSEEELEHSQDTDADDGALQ
inactive: [1] -0.149 | crizotinib -0.068 | [2] -0.138 | [3] 0.316 | duvelisib -0.161 | gandotinib 0.098 | tozasertib 0.051 | [4] 0.043 | doramapimod 0.01 | ispinesib -0.082 | bafetinib 0.077 | [5] -0.069 | nilotinib -0.029 | [6] 0.051 | dasatinib 0.249 | [7] -0.151 | [8] -0.596 | [9] -0.011 | tipifarnib -0.118 | mubritinib -0.257

RTF2 (UniProt Q9BY42)
UniProt Q9BY42, sequence (Q9BY42 whole entry, looked up): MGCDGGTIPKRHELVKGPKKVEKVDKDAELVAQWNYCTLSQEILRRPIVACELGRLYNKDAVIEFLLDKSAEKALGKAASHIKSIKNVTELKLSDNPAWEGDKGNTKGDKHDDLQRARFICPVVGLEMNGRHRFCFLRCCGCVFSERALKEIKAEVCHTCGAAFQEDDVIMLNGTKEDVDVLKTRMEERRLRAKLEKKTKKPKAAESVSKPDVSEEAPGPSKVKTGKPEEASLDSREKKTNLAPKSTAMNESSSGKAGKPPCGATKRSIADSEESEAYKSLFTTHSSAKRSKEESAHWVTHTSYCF
inactive: [1] -0.005 | crizotinib 0.234 | [2] -0.061 | [3] -0.089 | duvelisib 0.116 | gandotinib 0.104 | tozasertib 0.166 | [4] -0.003 | doramapimod -0.083 | ispinesib 0.151 | bafetinib -0.074 | [5] -0.001 | nilotinib -0.045 | [6] -0.125 | dasatinib -0.012 | [7] 0.039 | [8] -0.071 | [9] -0.039 | tipifarnib -0.065 | mubritinib -0.047

RNF167 (UniProt Q9H6Y7)
active: ispinesib -0.668
inactive: [1] 0.087 | crizotinib -0.133 | [2] -0.097 | [3] 0.082 | duvelisib -0.026 | gandotinib -0.045 | tozasertib 0.027 | [4] 0.018 | doramapimod -0.056 | bafetinib -0.049 | [5] -0.012 | nilotinib 0.049 | [6] -0.014 | dasatinib 0.039 | [7] 0.025 | [8] -0.068 | [9] 0.032 | tipifarnib 0.008 | mubritinib 0.001

RRP12 (UniProt Q5JTH9)
UniProt Q5JTH9, sequence (Q5JTH9 whole entry, looked up): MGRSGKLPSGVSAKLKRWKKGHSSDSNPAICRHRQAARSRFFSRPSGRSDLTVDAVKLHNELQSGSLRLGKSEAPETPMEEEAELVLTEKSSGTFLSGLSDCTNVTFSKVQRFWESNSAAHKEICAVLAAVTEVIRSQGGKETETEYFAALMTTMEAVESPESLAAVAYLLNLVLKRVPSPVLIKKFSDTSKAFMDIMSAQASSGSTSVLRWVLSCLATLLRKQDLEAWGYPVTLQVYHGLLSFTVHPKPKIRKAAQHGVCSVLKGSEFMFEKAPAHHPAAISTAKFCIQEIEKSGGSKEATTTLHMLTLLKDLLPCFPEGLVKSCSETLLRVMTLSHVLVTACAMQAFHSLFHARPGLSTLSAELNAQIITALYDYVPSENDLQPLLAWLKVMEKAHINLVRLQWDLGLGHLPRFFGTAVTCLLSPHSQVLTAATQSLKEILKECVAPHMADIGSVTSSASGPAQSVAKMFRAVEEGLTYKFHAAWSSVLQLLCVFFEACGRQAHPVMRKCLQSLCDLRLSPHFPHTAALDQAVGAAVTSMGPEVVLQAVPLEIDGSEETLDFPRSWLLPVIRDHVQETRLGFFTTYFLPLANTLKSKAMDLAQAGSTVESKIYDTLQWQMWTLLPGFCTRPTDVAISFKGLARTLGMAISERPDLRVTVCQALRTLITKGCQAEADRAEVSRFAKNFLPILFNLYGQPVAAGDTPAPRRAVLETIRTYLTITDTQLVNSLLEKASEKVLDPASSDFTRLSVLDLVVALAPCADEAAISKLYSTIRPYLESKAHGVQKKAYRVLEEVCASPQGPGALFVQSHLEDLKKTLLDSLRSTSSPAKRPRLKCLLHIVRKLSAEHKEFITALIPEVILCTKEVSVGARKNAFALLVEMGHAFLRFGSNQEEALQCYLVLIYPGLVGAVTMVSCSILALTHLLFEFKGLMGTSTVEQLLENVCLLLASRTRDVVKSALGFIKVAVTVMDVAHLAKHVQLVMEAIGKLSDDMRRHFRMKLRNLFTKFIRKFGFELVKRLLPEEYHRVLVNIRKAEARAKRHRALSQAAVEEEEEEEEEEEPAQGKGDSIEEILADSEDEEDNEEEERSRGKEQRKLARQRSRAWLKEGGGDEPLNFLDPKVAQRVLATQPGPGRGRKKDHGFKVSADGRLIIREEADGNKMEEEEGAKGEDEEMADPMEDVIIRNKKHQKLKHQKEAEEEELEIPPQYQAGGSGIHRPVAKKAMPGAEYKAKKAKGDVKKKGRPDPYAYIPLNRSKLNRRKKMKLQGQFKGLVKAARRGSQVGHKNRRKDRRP
active: [3] 0.811
inactive: [1] -0.056 | crizotinib -0.074 | [2] -0.242 | duvelisib -0.014 | gandotinib 0.074 | tozasertib -0.092 | [4] 0.053 | doramapimod 0.203 | ispinesib -0.172 | bafetinib 0.01 | [5] -0.036 | nilotinib -0.082 | [6] 0.088 | dasatinib -0.028 | [7] 0.184 | [8] -0.136 | [9] -0.123 | tipifarnib -0.035 | mubritinib -0.096

RPS6KA2 isoform 2 (UniProt Q15349)
active: [6] -0.571
inactive: [1] 0.026 | crizotinib -0.148 | [2] 0.128 | [3] -0.057 | duvelisib 0.047 | gandotinib -0.048 | tozasertib 0.042 | [4] 0.063 | doramapimod -0.057 | ispinesib -0.058 | bafetinib -0.112 | [5] 0.15 | nilotinib 0.008 | dasatinib -0.228 | [7] -0.013 | [8] 0.001 | [9] 0.021 | tipifarnib -0.069 | mubritinib 0.085

SDCBP (UniProt O00560)
active: ispinesib -0.361
inactive: [1] -0.003 | crizotinib -0.216 | [2] 0.101 | [3] -0.043 | duvelisib -0.008 | gandotinib 0.094 | tozasertib 0.048 | [4] 0.086 | doramapimod -0.006 | bafetinib -0.229 | [5] 0.038 | nilotinib 0.015 | [6] -0.021 | dasatinib -0.12 | [7] 0 | [8] -0.076 | [9] -0.058 | tipifarnib 0.018 | mubritinib 0.025

RDH11 (UniProt Q8TC12)
UniProt Q8TC12, sequence (Q8TC12 whole entry, looked up): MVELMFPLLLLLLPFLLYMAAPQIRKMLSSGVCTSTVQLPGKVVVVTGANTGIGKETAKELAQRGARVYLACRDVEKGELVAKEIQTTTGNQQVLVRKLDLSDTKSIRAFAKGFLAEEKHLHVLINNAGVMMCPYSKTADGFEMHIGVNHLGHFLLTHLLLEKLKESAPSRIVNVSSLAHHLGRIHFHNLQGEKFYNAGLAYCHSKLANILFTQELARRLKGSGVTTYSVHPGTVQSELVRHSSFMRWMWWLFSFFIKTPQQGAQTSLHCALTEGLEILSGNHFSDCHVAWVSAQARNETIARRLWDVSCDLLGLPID
active: [4] 0.425
inactive: [1] 0.164 | crizotinib -0.303 | [2] 0.082 | [3] 0.116 | duvelisib 0.11 | gandotinib 0.115 | tozasertib -0.029 | doramapimod 0.098 | ispinesib -0.365 | bafetinib -0.119 | [5] -0.048 | nilotinib 0.099 | [6] -0.112 | dasatinib -0.079 | [7] -0.03 | [8] 0.015 | [9] -0.022 | tipifarnib 0.059 | mubritinib -0.033

SEH1L isoform 1 (UniProt Q96EE3)
inactive: [1] -0.03 | crizotinib 0.04 | [2] -0.008 | [3] -0.028 | duvelisib 0.016 | gandotinib -0.069 | tozasertib 0.011 | [4] 0.01 | doramapimod 0.011 | ispinesib 0.054 | bafetinib -0.083 | [5] 0.051 | nilotinib 0.012 | [6] -0.081 | dasatinib -0.008 | [7] -0.028 | [8] 0.015 | [9] -0.037 | tipifarnib -0.11 | mubritinib 0.031

RRAS2 isoform 4 (UniProt P62070)
UniProt P62070, sequence (P62070 whole entry, looked up): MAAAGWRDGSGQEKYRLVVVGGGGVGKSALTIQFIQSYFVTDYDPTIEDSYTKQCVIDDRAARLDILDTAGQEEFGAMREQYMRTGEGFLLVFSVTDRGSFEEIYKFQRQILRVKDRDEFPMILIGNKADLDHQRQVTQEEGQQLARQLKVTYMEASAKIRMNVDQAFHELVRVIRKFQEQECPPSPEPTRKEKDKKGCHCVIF
inactive: [1] 0.044 | crizotinib 0.162 | [2] -0.001 | [3] -0.152 | duvelisib -0.002 | gandotinib -0.016 | tozasertib -0.048 | [4] -0.042 | doramapimod 0.012 | ispinesib -0.019 | bafetinib -0.05 | [5] -0.082 | nilotinib 0.111 | [6] -0.021 | dasatinib 0.066 | [7] 0.025 | [8] 0.062 | [9] -0.03 | tipifarnib 0.088 | mubritinib -0.025

RMC1 (UniProt Q96DM3)
UniProt Q96DM3, sequence (Q96DM3 whole entry, looked up): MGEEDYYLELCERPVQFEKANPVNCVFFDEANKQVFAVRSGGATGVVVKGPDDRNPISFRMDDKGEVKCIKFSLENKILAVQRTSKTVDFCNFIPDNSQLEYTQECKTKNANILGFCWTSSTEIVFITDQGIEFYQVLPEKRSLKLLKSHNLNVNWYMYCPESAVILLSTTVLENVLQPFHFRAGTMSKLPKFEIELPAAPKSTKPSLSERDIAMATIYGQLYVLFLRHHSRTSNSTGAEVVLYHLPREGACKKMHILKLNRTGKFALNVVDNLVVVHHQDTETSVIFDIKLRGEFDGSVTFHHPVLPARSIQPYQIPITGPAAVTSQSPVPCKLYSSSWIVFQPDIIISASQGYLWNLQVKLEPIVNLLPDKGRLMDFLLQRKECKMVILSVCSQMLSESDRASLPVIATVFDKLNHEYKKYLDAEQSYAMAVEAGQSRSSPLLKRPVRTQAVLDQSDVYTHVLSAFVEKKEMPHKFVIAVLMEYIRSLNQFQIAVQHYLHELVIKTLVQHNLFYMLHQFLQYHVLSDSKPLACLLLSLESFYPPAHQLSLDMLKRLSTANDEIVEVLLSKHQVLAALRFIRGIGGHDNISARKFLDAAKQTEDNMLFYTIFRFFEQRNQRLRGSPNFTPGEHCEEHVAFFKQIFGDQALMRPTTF
active: crizotinib -0.509 | ispinesib -0.254
inactive: [1] 0.021 | [2] 0.061 | [3] -0.012 | duvelisib -0.005 | gandotinib 0.027 | tozasertib 0.026 | [4] 0.066 | doramapimod 0.038 | bafetinib -0.043 | [5] 0.072 | nilotinib -0.032 | [6] -0.047 | dasatinib -0.063 | [7] -0.082 | [8] 0.03 | [9] -0.016 | tipifarnib 0.045 | mubritinib 0.012

SIRT2 (UniProt Q8IXJ6)
UniProt Q8IXJ6, sequence (Q8IXJ6 whole entry, looked up): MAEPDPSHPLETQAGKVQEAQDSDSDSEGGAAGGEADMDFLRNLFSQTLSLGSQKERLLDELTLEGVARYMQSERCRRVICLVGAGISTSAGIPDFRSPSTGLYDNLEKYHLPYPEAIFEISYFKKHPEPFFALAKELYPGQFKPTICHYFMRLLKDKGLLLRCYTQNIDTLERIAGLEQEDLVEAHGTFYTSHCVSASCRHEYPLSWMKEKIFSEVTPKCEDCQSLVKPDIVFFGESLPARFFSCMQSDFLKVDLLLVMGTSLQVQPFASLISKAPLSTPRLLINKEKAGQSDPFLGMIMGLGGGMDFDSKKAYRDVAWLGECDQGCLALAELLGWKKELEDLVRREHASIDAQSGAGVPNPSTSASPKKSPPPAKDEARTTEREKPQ
inactive: [1] 0.042 | crizotinib -0.015 | [2] -0.002 | [3] 0.072 | duvelisib -0.048 | gandotinib 0.002 | tozasertib -0.099 | [4] -0.032 | doramapimod -0.009 | ispinesib -0.001 | bafetinib -0.041 | [5] -0.003 | nilotinib 0.061 | [6] -0.006 | dasatinib -0.032 | [7] -0.051 | [8] 0.104 | [9] -0.002 | tipifarnib 0.027 | mubritinib 0.067

SCCPDH (UniProt Q8NBX0)
UniProt Q8NBX0, sequence (Q8NBX0 whole entry, looked up): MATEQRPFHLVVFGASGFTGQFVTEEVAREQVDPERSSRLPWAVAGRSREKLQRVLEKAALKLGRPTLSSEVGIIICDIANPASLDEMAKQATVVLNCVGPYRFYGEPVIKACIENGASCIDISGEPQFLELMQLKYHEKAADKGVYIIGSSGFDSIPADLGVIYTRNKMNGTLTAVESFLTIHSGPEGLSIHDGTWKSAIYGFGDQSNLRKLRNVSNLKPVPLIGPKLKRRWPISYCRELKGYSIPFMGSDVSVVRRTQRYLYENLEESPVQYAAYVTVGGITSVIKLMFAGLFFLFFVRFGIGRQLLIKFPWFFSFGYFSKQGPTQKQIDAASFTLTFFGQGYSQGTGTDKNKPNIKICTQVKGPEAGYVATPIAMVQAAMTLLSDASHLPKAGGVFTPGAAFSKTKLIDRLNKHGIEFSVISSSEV
active: tipifarnib 0.419
inactive: [1] 0.074 | crizotinib 0.333 | [2] 0.058 | [3] -0.093 | duvelisib 0.068 | gandotinib 0.313 | tozasertib -0.018 | [4] 0.124 | doramapimod 0.007 | ispinesib 0.081 | bafetinib 0.161 | [5] -0.046 | nilotinib 0.189 | [6] 0.019 | dasatinib 0.008 | [7] 0.174 | [8] 0.273 | [9] -0.074 | mubritinib 0.104
